The values below come from publication PMC5540273 (PLoS ONE, 2017).

Among the test systems are AAK1; ABL1-nonphosphorylated; ABL1-phosphorylated; ABL2; ACVR1B; ACVR1; ACVR2A; ACVR2B; ACVRL1.
Settings in all cases: concentration: 1 μM, replicates: in singlicate; n = 1
Another experiment deals with T1, ADCK3.
T1 construct: gene CABC1
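Further: KINOMEscan kinase panel screen.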

For `COc1cc(Nc2nccc(-c3c(-c4cccc(NC(=O)c5c(F)cccc5F)c4)nn4ccccc34)n2)cc(OC)c1OC` [GSK323521], the “%Inh” value in the experiment on AAK1 was determined as 44%; in the experiment on ABL1-nonphosphorylated, 52%; in the experiment on ABL1-phosphorylated, 0%; in the experiment on ABL2, 33%; with ACVR1B, 19%; in the experiment on ACVR1, 0%. Moreover, the “%Inh” value in the experiment on ACVR2A was 7%; in the experiment on ACVR2B, 15%; in the experiment with ACVRL1 it was 25%; with ADCK3 it was 10%.
With `Cc1ccc(F)c(C(=O)Nc2cccc(-c3nn4ccccc4c3-c3ccnc(Nc4cccc(F)c4)n3)c2)c1F` [GSK361061], the “%Inh” value in the experiment on AAK1 worked out at 16%; in the experiment on ABL1-nonphosphorylated it was 26%; with ABL1-phosphorylated, 0%; with ABL2 it was 62%; in the experiment with ACVR1B it was 60%; in the experiment with ACVR1, 23%. The “%Inh” value in the experiment on ACVR2A was found to be 7%; with ACVR2B, 43%; with ACVRL1, 38%; in the experiment on ADCK3 it was 0%.
Take `COc1cc(Nc2ncc3c(C)nc(-c4cc5ccccc5[nH]4)n3n2)cc(OC)c1OC` [GW869516]: the “%Inh” value with AAK1 came to 0%; in the experiment on ABL1-nonphosphorylated, 32%; with ABL1-phosphorylated, 24%; in the experiment with ABL2, 21%; with ACVR1B it was 8%; in the experiment with ACVR1, 0%. The “%Inh” value with ACVR2A was 9%; in the experiment with ACVR2B, 24%; in the experiment on ACVRL1, 0%; in the experiment with ADCK3, 22%.
Take `Cl.NC(=O)c1cccc(Nc2nccc(Nc3ccc(Oc4c(Cl)cccc4Cl)c(Cl)c3)n2)c1` [GW659009]: the “%Inh” value with AAK1 is 15%; in the experiment on ABL1-nonphosphorylated, 67%; in the experiment on ABL1-phosphorylated it was 0%; in the experiment with ABL2, 85%; with ACVR1B it was 100%; in the experiment with ACVR1, 0%. In addition, the “%Inh” value with ACVR2A came to 0%; with ACVR2B, 0%; with ACVRL1, 7%; in the experiment on ADCK3 it was 0%.
Take `c1ccc(Oc2ccc(Nc3ccnc4cc(-c5ccc(CNCCN6CCOCC6)o5)ccc34)cc2)nc1` [GW567145]: the “%Inh” value in the experiment on AAK1 is 6%; with ABL1-nonphosphorylated, 78%; in the experiment with ABL1-phosphorylated, 12%; in the experiment with ABL2, 6%; in the experiment on ACVR1B it was 0%; with ACVR1, 8%. Moreover, the “%Inh” value is listed as 0% with ACVR2A, 14% in the experiment with ACVR2B, 0% with ACVRL1 and 2% with ADCK3.
Consider `CCc1ccc(-c2ccc3c(c2)-c2c(cnn2C)S(=O)(=O)N3C)cc1`, for which the “%Inh” value in the experiment on AAK1 turned out to be 0%; with ABL1-nonphosphorylated it was 7%; in the experiment on ABL1-phosphorylated, 0%; in the experiment on ABL2, 0%; in the experiment with ACVR1B it was 14%; in the experiment with ACVR1 it was 0%. Also, the “%Inh” value in the experiment on ACVR2A is given as 5%; with ACVR2B, 0%; in the experiment with ACVRL1, 17%; with ADCK3 it was 0%.
In the case of `CC(=O)Nc1nc2cnc(Nc3cc(NC(=O)c4cccc(C5(C#N)CC5)c4Cl)ccc3C)nc2s1`, the “%Inh” value with AAK1 is 23%; in the experiment with ABL1-nonphosphorylated it was 99%; with ABL1-phosphorylated, 59%; in the experiment on ABL2 it was 70%; in the experiment with ACVR1B, 0%; in the experiment with ACVR1, 0%. In addition, the “%Inh” value with ACVR2A, with ACVR2B, with ACVRL1 and in the experiment on ADCK3 was 0% throughout.
On to `Cc1occc1-c1ncc(OC[C@@H](N)Cc2c[nH]c3ccccc23)cc1-c1ccc2[nH]nc(C)c2c1.O=C(O)C(F)(F)F` [GSK682037], for which the “%Inh” value turned out to be 61% in the experiment on AAK1; 13% with ABL1-nonphosphorylated; 33% with ABL1-phosphorylated; 47% with ABL2; 8% in the experiment with ACVR1B; 0% in the experiment on ACVR1. Moreover, the “%Inh” value in the experiment on ACVR2A stood at 0%; in the experiment with ACVR2B, 0%; in the experiment with ACVRL1, 0%; with ADCK3 it was 25%.
As for `COc1ccc(Nc2nccc(N3CCC(NC(=O)Nc4cccc(OC)c4)C3)n2)cc1` (stereo not drawn) [GSK1379742], the “%Inh” value came out at 4% in the experiment with AAK1; 0% with ABL1-nonphosphorylated; 0% with ABL1-phosphorylated; 12% in the experiment on ABL2; 0% in the experiment on ACVR1B; 7% in the experiment on ACVR1. In addition, the “%Inh” value with ACVR2A is given as 0%; with ACVR2B, 0%; in the experiment on ACVRL1, 0%; in the experiment on ADCK3 it was 1%.
In the case of `CN(c1ccc(NC(=O)Nc2cc(C(F)(F)F)ccc2F)cc1)c1ccnc(Nc2ccc(S(N)(=O)=O)cc2)n1` [GW809893], the “%Inh” value was 9% with AAK1; 98.1% in the experiment with ABL1-nonphosphorylated; 75% in the experiment on ABL1-phosphorylated; 98.5% with ABL2; 1% with ACVR1B; 0% in the experiment on ACVR1. For the same compound, the “%Inh” value with ACVR2A came out at 0%; in the experiment on ACVR2B, 14%; in the experiment on ACVRL1 it was 4%; with ADCK3 it was 0%.
Consider `COc1ccc(-c2coc3ccc(-c4nnc(SCc5ccc(OC)c(C(F)(F)F)c5)o4)cc23)cc1`, for which the “%Inh” value in the experiment on AAK1 is listed as 2%; in the experiment on ABL1-nonphosphorylated, 13%; in the experiment with ABL1-phosphorylated, 0%; in the experiment on ABL2, 24%; in the experiment on ACVR1B, 7%; in the experiment on ACVR1, 28%. Also, the “%Inh” value is 0% with ACVR2A, 0% in the experiment on ACVR2B, 26% in the experiment with ACVRL1 and 21% with ADCK3.
As for `Cc1ccc(C(=O)N2CC[C@@H](O)C2)cc1-n1c(C)cc(OCc2ccc(F)cc2F)c(Br)c1=O`, the “%Inh” value was determined as 0% in the experiment with AAK1; 92.1% in the experiment with ABL1-nonphosphorylated; 90.5% with ABL1-phosphorylated; 72% with ABL2; 12% in the experiment with ACVR1B; 0% in the experiment with ACVR1. Besides, the “%Inh” value worked out at 31% in the experiment on ACVR2A, 0% in the experiment on ACVR2B, 0% with ACVRL1 and 0% with ADCK3.
For `Cc1ccc(C(=O)Nc2ccc(Nc3ccnc4cc(-c5nccs5)ccc34)cc2O)cc1.Cl` [GW494702], the “%Inh” value with AAK1 amounted to 4%; in the experiment with ABL1-nonphosphorylated it was 57%; with ABL1-phosphorylated, 12%; with ABL2, 12%; in the experiment on ACVR1B, 0%; in the experiment on ACVR1 it was 18%. In addition, the “%Inh” value was found to be 0% in the experiment on ACVR2A, 19% in the experiment on ACVR2B, 0% in the experiment with ACVRL1 and 1% with ADCK3.
For the compound `CC(C)(C)c1ccc2nccc(Nc3cccc(O)c3)c2c1` [GW856795], the “%Inh” value in the experiment on AAK1 is given as 0%; in the experiment on ABL1-nonphosphorylated it was 86%; in the experiment on ABL1-phosphorylated, 85%; in the experiment on ABL2, 33%; in the experiment with ACVR1B, 0%; in the experiment with ACVR1, 8%. For the same compound, the “%Inh” value with ACVR2A came to 26%; with ACVR2B, 63%; with ACVRL1, 0%; in the experiment with ADCK3, 0%.
Take `COC(=O)Nc1nc2cc(Oc3ccc(NC(=O)Nc4cc(C(F)(F)F)ccc4F)cn3)ccc2[nH]1.Cl.Cl` [GW681170]: the “%Inh” value with AAK1 was determined as 51%; with ABL1-nonphosphorylated, 99.1%; with ABL1-phosphorylated, 74%; with ABL2 it was 82%; with ACVR1B, 0%; in the experiment on ACVR1, 0%. Besides, the “%Inh” value amounted to 0% in the experiment on ACVR2A, 0% in the experiment with ACVR2B, 0% in the experiment on ACVRL1 and 2% in the experiment with ADCK3.
